# Assay outcomes deposited in PubChem by NMMLSC.
# RPL19A TOR yeast = RPL19A-GFP expression modulators in yeast, primary screen, cell-based, S. cerevisiae, multiplex flow cytometry, MLPCN; 330,000 compounds, 0.3% hits; percent response vs DMSO, % at 10 µM; S. cerevisiae RPL19A-GFP strain, 3 h; hits give low values;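 active = percent response vs DMSO below 50%; inconclusive = fewer than 70 events counted for the yeast strain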;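 note: median channel GFP fluorescence of the barcoded RPL19A-GFP strain; ratio of sample median GFP to plate DMSO average so 100% = DMSO; lower means less RPL19A-GFP as with rapamycin TOR inhibition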
# MEP2-GFP yeast = modulators of MEP2-GFP levels in yeast, primary screen, S. cerevisiae, multiplex flow cytometry, MLPCN library. S. cerevisiae MEP2-GFP strain, 3 h; 100% = DMSO control level. GFP response vs DMSO, % at 10 µM. 330,000 compounds, 0.51% hits. AID 2016, 2009;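 active = GFP response versus DMSO above a set limit, roughly screen mean plus 3 SD, cut at about 180% in these data; inconclusive = fewer than 70 cells counted for a yeast strain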;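 note: median GFP fluorescence of the barcode-gated MEP2-GFP cells per well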
# AGP1-GFP MLPCN = modulators of AGP1-GFP expression in yeast TOR pathway, primary screen, cell-based, multiplex flow cytometry, S. cerevisiae, MLPCN library | GFP response vs DMSO, % at 10 µM | AID 2066, 2009 | 320,000 compounds, 0.02% hits | 3 h; GFP as percent of DMSO wells;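 active = GFP response relative to DMSO above a set limit, near screen average plus 3 SD, cut at about 150% in these data; inconclusive = fewer than 70 cells counted for the yeast strain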;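 note: median GFP channel fluorescence of the gated AGP1 strain per well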
# Myeloid diff MLP = induction of myeloid progenitor differentiation, primary screen, cell-based, flow cytometry, MLPCN library; ER-HoxA9 myeloid progenitors, lysozyme-GFP differentiation; calls only at 10 µM; 360,000 compounds, 1% hits;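 active = normalized GFP-positive differentiation at or above the plate's own cutoff, the solvent-only control mean plus 3 SD; inconclusive = no clear call, values can overlap the other calls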;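 note: cells exposed to compound for four days before flow analysis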
# LAP4 TOR yeast = modulators of LAP4-GFP expression in yeast, primary screen, S. cerevisiae, multiplex flow cytometry, MLPCN library; 3 h; median GFP as percent of DMSO wells; GFP response vs DMSO, % at 10 µM; 320,000 compounds, 0.34% hits;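 active = GFP response vs DMSO above a set limit, about the screen mean plus 3 SD, cut at about 150% in these data; inconclusive = under 70 cell events counted for the yeast strain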
# CIT2 TOR yeast = modulators of CIT2-GFP expression in yeast, primary screen, S. cerevisiae, GFP fusion, multiplex flow cytometry, MLPCN library. AID 2029, 2009. 320,000 compounds, 0.065% hits. GFP response vs DMSO, % at 10 µM. S. cerevisiae CIT2-GFP strain, 3 h; 100 means same as DMSO wells;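 active = GFP response relative to DMSO above a set limit, near the screen mean plus 3 SD, cut at about 150% in these data; inconclusive = Fewer than 70 cells measured for a yeast strain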;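 note: ratio of well median GFP fluorescence to mean of DMSO wells on the plate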
# LAP4 cherry2 = LAP4-GFP expression modulators in yeast, confirmation, cell-based, second cherry pick, flow cytometry | 590 compounds, 20% hits | S. cerevisiae LAP4-GFP strain, 3 h | GFP response vs DMSO, % at 10 µM | shares compounds with LAP4 TOR yeast;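 active = GFP signal as percent of the solvent control above about 150%, meaning raised reporter expression, limit read from the data; inconclusive = fewer than 70 cells counted in the well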;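 note: ratio of well median GFP fluorescence to plate DMSO mean so 100% = DMSO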
# MEP2-GFP pick2 = modulators of MEP2-GFP levels in yeast, confirmation, S. cerevisiae, flow cytometry GFP, second cherry picks; shares compounds with LAP4 TOR yeast; S. cerevisiae MEP2-GFP strain, 3 h; GFP response vs DMSO, % at 10 µM; 590 compounds, 10% hits; AID 2622, 2010;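 active = GFP signal above 150% of the solvent control wells, that is a rise of more than half; inconclusive = fewer than 70 yeast cells counted in the well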;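 note: median channel GFP fluorescence of all gated yeast cells per well; ratio of median GFP to plate DMSO average so 100% = DMSO level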
# RPL19A GFP CP2 = RPL19A-GFP modulators in TOR pathway yeast, confirmation, cell-based, S. cerevisiae, flow cytometry, second cherry pick; 590 compounds, 3% hits; GFP response vs DMSO, % at 10 µM; shares compounds with LAP4 TOR yeast; S. cerevisiae RPL19A-GFP strain, 3 h; hits give low values; 100% means same as DMSO wells;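 active = under 65% GFP response relative to DMSO; inconclusive = yeast strain with under 70 measured events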;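 note: median GFP channel fluorescence per well over the all cells gate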
# CIT2 GFP CP2 = modulators of CIT2-GFP expression in yeast, confirmation, flow cytometry, second cherry pick, single plex; 590 compounds, 8% hits; AID 2624, 2010; shares compounds with LAP4 TOR yeast; GFP response vs DMSO, % at 10 µM; S. cerevisiae CIT2-GFP strain, 3 h; DMSO control wells read 100%;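 active = GFP response vs DMSO above about 150%, limit read from the data; inconclusive = fewer than 70 events counted for a yeast strain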;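 note: median green fluorescence per well over all gated yeast cells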
# AGP1 GFP CP2 = AGP1-GFP expression modulators, hit retest, confirmation, cell-based, flow cytometry, S. cerevisiae, cherry pick set 2; percent response vs DMSO, % at 10 µM; S. cerevisiae AGP1-GFP strain, 3 h; shares compounds with LAP4 TOR yeast; AID 2643, 2010; 590 tested, under 10 active;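 active = over 150 percent of DMSO response; inconclusive = yeast strain measured with under 70 events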;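 note: median GFP channel fluorescence over all cells without mother daughter split; sample median GFP divided by mean DMSO control so 100% equals DMSO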
# Yeast autofluor = compound autofluorescence in yeast s288c, dose response, artefact control for yeast TOR pathway GFP screen, s288c strain | fluorescence change (kMESF span) at 33 µM | shares compounds with LAP4 TOR yeast | 610 tested, under 10 active | S. cerevisiae s288c, 520 nm autofluorescence, flow cytometry, 3 h; hits give high values; zero means same as solvent-only cells;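 active = fluorescence span over the dose series, or activity score, above about 33, limit read from the data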
# s288c autofl DR = autofluorescence of compounds in yeast s288c, dose response, artefact control for yeast TOR pathway GFP screen, primary hits, KU SAR, s288c parental | shares compounds with LAP4 TOR yeast | 110 tested, under 10 active | fluorescence change (span) at 33 µM | S. cerevisiae s288c parental, compound autofluorescence, flow cytometry, 3 h;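 active = fluorescence change span, or the activity score built from it, above 25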
# TORC1 bypass = wild-type yeast growth inhibition sparing TORC1 bypass cells, mechanism study for yeast TOR pathway GFP screen, BY4741 wild type, TORC1 bypass strain; shares compounds with LAP4 TOR yeast; S. cerevisiae BY4741 spot growth rating, 48-72 h; hits give low values; growth rating (0-3) at 30 µM; 120 tested, under 10 active; AID 504456, 2011;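 active = growth rating at most 1 for wild type yeast while the TORC1 bypass strain still grows fully, rated 3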
# * hit, by the source's call; i = inactive; u = inconclusive; x = not tested or not shown; + = active, no number; ! = a repeat was not active. This is a sample that favours compounds with a hit; in the whole collection about 1.8% have one here.
SMILES,RPL19A TOR yeast,MEP2-GFP yeast,AGP1-GFP MLPCN,Myeloid diff MLP,LAP4 TOR yeast,CIT2 TOR yeast,LAP4 cherry2,MEP2-GFP pick2,RPL19A GFP CP2,CIT2 GFP CP2,AGP1 GFP CP2,Yeast autofluor,others
Cn1ncc2c(O/N=C(\N)c3ccc(C(C)(C)C)cc3)ncnc21,66,91,64,x,188*,118,x,x,x,x,x,1.8,
CCCCc1ccc(NC(=O)CC(C)=O)cc1,107,110,103,i,110,103,143,175*,107,152*,101,0,
Cc1cc(C(N)=O)c2ccccc2n1,101,107,110,i,106,105,x,x,x,x,x,x,
Cc1nc(N2CCCCC2)c2c(-c3cccs3)csc2n1,56,155,34,i,98,100,95,95,99,109,97,x,
Oc1c(C(Nc2nc3ccccc3s2)c2ccco2)ccc2cccnc12 (stereo unspecified),91,103,86,u,203*,83,x,x,x,x,x,0.3,
CCN(CC)c1ccc2cc(-c3nc4ccccc4[nH]3)c(=O)oc2c1,112,200*,112,+,171*,139,x,x,x,x,x,4.7,
Cc1ccccc1NC(=O)COC(=O)Cc1cccc(C(F)(F)F)c1,98,106,97,i,95,86,x,x,x,x,x,x,
CN(Cc1ccccc1)S(=O)(=O)c1ccc(OCC(=O)NCc2ccccn2)cc1,99,103,105,i,93,99,x,x,x,x,x,x,
Cc1ccccc1-c1nc2sc3c(c2c(=O)o1)CCC3,99,114,66,i,97,121,x,x,x,x,x,x,
CCOC(=O)c1c(NS(=O)(=O)c2cccc(OC)c2)sc2c1CCC2,101,99,92,i,97,106,x,x,x,x,x,x,
O=C(COC(=O)c1ccccc1NC(=O)c1ccco1)NC1CC1,102,102,101,i,103,100,x,x,x,x,x,x,
Cc1cc(C)c(S(=O)(=O)N2CCC(C(=O)NCc3ccncc3)CC2)c(C)c1,102,96,87,i,85,95,x,x,x,x,x,x,
Cc1ccc(/C=C2\SC(=S)N(Cc3ccccc3)C2=O)o1,97,107,86,i,156*,95,152*,123,106,120,99,1.3,
CC1(c2ccccc2Cl)NC(=O)N(CC(=O)N2c3ccccc3NC(=O)C2(C)C)C1=O (stereo unspecified),102,103,105,i,106,101,x,x,x,x,x,x,
Cc1[nH]n(-c2ncc(-c3ccccc3)s2)c(=O)c1C(c1ccc(Cl)cc1)C(C#N)C#N (stereo unspecified),90,86,93,i,155*,88,x,x,x,x,x,0,
CC(=O)Nc1ccc(S(=O)(=O)N2CCN(CC(=O)N3CCOCC3)CC2)cc1,102,109,107,i,112,103,x,x,x,x,x,x,
Cc1ccc2[nH]cc(C(=O)CN3CCN(c4ccccn4)CC3)c2c1,62,174,23,i,88,101,106,105,96,107,98,x,
COc1ccc(-c2cc3nc4n(c(=O)c3s2)CCC4)cc1,65,111,65,i,110,68,95,103,64*,85,69,0.5,
Cc1ccc(/C=C/C(=O)c2ccc([N+](=O)[O-])o2)cc1,99,97,88,x,176*,87,x,x,x,x,x,1.9,
CC(=O)[C@]1(O)Cc2c(O)c3c(c(O)c2[C@@H](O[C@H]2C[C@H](N)[C@H](O)[C@H](C)O2)C1)C(=O)c1ccccc1C3=O,107,119,89,x,152*,91,151*,153*,111,140,108,2.7,
CCN(CC)C(=O)Oc1ccnc2cc(Cl)ccc12,97,123,124,i,109,96,100,198*,105,90,148,0.1,s288c autofl DR=0.08;TORC1 bypass=3
O=C1CCN(S(=O)(=O)c2ccccc2)CCN1CCOCc1ccccc1,97,92,87,i,127,98,x,x,x,x,x,x,
O=C(CSC1=NC2(CCCCCC2)N=C1c1ccccc1)Nc1ccc2c(c1)OCCO2,100,103,102,i,104,91,x,x,x,x,x,x,
O=C1C=CC(=O)N1Cc1ccccc1,94,91,81,i,159*,72,114,129,105,124,106,x,
COc1ccc(N(CC(=O)Nc2cccc(F)c2)S(=O)(=O)c2c(C)[nH]c(=O)[nH]c2=O)cc1,101,102,99,i,87,118,x,x,x,x,x,x,
O=C(CNS(=O)(=O)c1cccc(Br)c1)NCCCc1ccccc1,105,109,106,i,102,100,x,x,x,x,x,x,
